Results as given in ChEMBL document CHEMBL3988442, “University of Dundee, Small-Polar-MMV Screening Library” (2021).

Target: AMP-activated protein kinase, AMPK (Homo sapiens) (UniProt P54646+O43741+P54619+Q9UGJ0+Q9Y478+Q13131+Q9UGI9)
Assay: AMP-dependent Kinase enzyme assay. An in vitro enzyme assay that detects ADP turnover that is directly proportional to AMPK activity. This uses naive AMPK that is activated during the assay with MK-8722
Format: functional
Design: scale not given: direction of the effect not stated beside the values
Details: 30 µM

Row | SMILES | Percent Effect [%]
1 | Cc1cc(C)n2c(CNCCNc3ccccc3)cnc2n1 | -15.1
2 | CN(Cc1nncn1C)C(=O)c1cc(COc2ccccc2F)[nH]n1 | -9.05
3 | Cc1ccc(-c2noc(C3CCN3C(=O)c3c(C)noc3C)n2)s1 (centres undefined) | 5.86
4 | O=C(NCC(O)c1cccc(F)c1)C1CCN(C2CCCCC2)CC1 (centres undefined) | -10
5 | CCNC(=O)[C@@H]1C[C@@H](N)CN1C(=O)c1[nH]c2ccccc2c1CC | 13.5
6 | CC(CN1CCOC1=O)NC(=O)c1cccc2cc[nH]c12 (centres undefined) | 8.07
7 | O=S(=O)(NCc1ccnc(-n2ccnc2)c1)c1cncc(F)c1 | -5.49
8 | O=C(Cc1ccc(Cl)cc1)N[C@@H]1CCC[C@@H](O)[C@@H]1O | 22.5
9 | CN1C[C@H](c2ccccc2)[C@H]2CN(C(=O)Cc3cccc(O)c3)CC[C@H]21 | 15.8
10 | O=C(c1cc(-c2ccccc2)nc2onc(C3CC3)c12)N1CC[C@H](O)C1 | 4.85
11 | CCN(C)C[C@@H]1CN(C(=O)c2cc(C(F)(F)F)n[nH]2)C[C@@H]1CO | 7.62
12 | COC(=O)Cn1c(C)cc(=O)c2cc(F)ccc21 | 1.38
13 | CCOc1ccccc1C(C(=O)O)N(C)Cc1nnc(C)o1 (centres undefined) | 4.89
14 | Cc1cccc(N2CCN(C(=O)CNCCn3cc(C)cn3)CC2)c1 | -4.92
15 | Cc1cnn(C2CCCN(C(=O)c3cc[nH]n3)C2)c1 (centres undefined) | -0.778
16 | CN(C)C(=O)CN1CCN(c2cc(N3CCCC3CO)ncn2)CC1 (centres undefined) | -0.698
17 | CN(CC(=O)NCC(F)(F)F)Cc1cccc2c1OCCO2 | 3.65
18 | O=c1c(CN2CCOCC2)coc2ccc(Cl)cc12 | -2.73
19 | Cc1cnc(C(=O)N2CCN(c3ncc4c(n3)CCOC4)CC2)cn1 | 15.1
20 | Cc1ccc(CNC(=O)c2ccc(=O)n(C)n2)c(OCC2CC2)c1 | 14.4

Row | SMILES | Percent Effect [%]
21 | Cc1nc(OCC(=O)N2CCCC2)cc(-n2cccn2)n1 | 3.39
22 | Cc1ccc(C)c(CC(=O)NC2CCC(N3C(=O)CCC3=O)CC2)c1 (centres undefined) | -3.29
23 | CC(C)c1cc(NCc2csc(C(C)C)n2)nc(N)n1 | -7.72
24 | COc1ccccc1CN(C)C(=O)C[S+]([O-])Cc1cc(C)on1 (centres undefined) | -2.86
25 | Cc1nc(N)c2ccc(C3CCCN3)nc2n1 (centres undefined) | 10.9
26 | NCC(CO)Cc1ccc(C(F)(F)F)cc1 (centres undefined) | -3.66
27 | CN(CCCC1CCCO1)C(=O)c1cccc(C#N)c1 (centres undefined) | 10.9
28 | CN1CCN(C(=O)CCn2ncc3ccccc32)CC(C(N)=O)C1 (centres undefined) | 7.38
29 | NC(=O)C1CCN(c2ccc(C(=O)N3CCc4ccccc43)cn2)C1 (centres undefined) | 6.03
30 | CC(=O)Nc1ccc(CN2C[C@H]3CC[C@@H]2CN(c2ncccn2)C3)cc1 | 13
31 | CSCC(=O)N1CCN(CC(O)C(C)(C)C)CC1 (centres undefined) | -3.62
32 | CCN(CC)CCN(CC(C)C)c1cc(C(F)(F)F)nc2ncnn12 | 0.943
33 | CCc1nc(CCNS(=O)(=O)c2cccc(C(=O)N(C)CC)c2)cs1 | 1
34 | Cc1ccc(N2CCCN(C(=O)CCc3ccsc3)CC2)nn1 | -4.33
35 | CCC(C(=O)N(Cc1ccccc1OC)C1CC1)n1cccn1 (centres undefined) | 0.528
36 | Cc1n[nH]c(C)c1CCN(C)C(=O)c1ccc(CCC(C)(C)O)cc1 | 2.23
37 | CCc1nc(C)c(C(=O)N[C@@H]2c3ccccc3C[C@@H]2O)o1 | 15.9
38 | CN(C(=O)c1ccc(C#N)cc1)c1nnc(C2CCOC2)s1 (centres undefined) | 11.3
39 | CCC(C(=O)NC1(C(N)=O)CCCC1)n1cccn1 (centres undefined) | -1.13
